Results on 24 compounds are retold here after PubChem BioAssay.

The target of test [1] is ATP-dependent translocase ABCB1 (Homo sapiens) (UniProt P08183). Nature of the test: MDR1 (ABCB1) efflux transporter inhibition, cell-based (AID 377; in the data active = fluorescence slope change above about 50%). The conditions noted are these: MDR1-expressing cells, fluorescent substrate accumulation slope; stronger effect = higher value; concentration not given here.
Test [2] is described as follows: reducers of polyQ inclusions in PC12 cells, cell-based, NGF-treated PC12, GFPQ80 (AID 1614).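 Also: lower means fewer inclusions and 0 means no inclusions at all.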 The conditions noted are these: PC12 NGF-treated GFP-polyQ80 inclusion reduction.
A short description of test [3]: growth inhibition of DIPG glioma cells, dose response, cell-based, SU-DIPG-XIII, MIPE4.0, CellTiter-Glo, qHTS (AID 1347061; cut-off not given, nearly all actives have AC50 up to about 37 µM;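 also: cells exposed to compound for 48 hours before readout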). The conditions noted are these: SU-DIPG-XIII viability, CellTiter-Glo ATP luminescence. On the technique in general: Cellular ATP, detected with luciferase, serves as a proxy for viable cell number.
Test [4] in a line: growth inhibition of DIPG glioma cells, dose response, cell-based, JHH-DIPG-1, MIPE4.0, CellTiter-Glo, qHTS (AID 1347062; cut-off not given, nearly all actives have AC50 up to about 27 µM;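 as to AC50: cells exposed to compound for two days before readout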). As to conditions: JHH-DIPG-1 viability, CellTiter-Glo ATP luminescence.
Test [5] is described as follows: growth inhibition of DIPG glioma cells, dose response, cell-based, SU-DIPG-IV, MIPE4.0, CellTiter-Glo, qHTS (AID 1347063; cut-off not given, nearly all actives have AC50 up to about 30 µM;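 also: compound exposure lasted 48 hours before the viability readout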). The conditions noted are these: SU-DIPG-IV viability, CellTiter-Glo ATP luminescence.
A short description of test [6]: viability loss in pontine glioma line – cell-based, SU-DIPG-XXV, MIPE5.0, CellTiter-Glo, qHTS, dose response (AID 1347065; cut-off not given, nearly all actives have AC50 up to about 26 µM;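 also: cells exposed to compound for 48 hours before ATP readout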). As to conditions: CellTiter-Glo ATP luminescence.
The nature of test [7]: SU-DIPG-VI glioma cell viability, MIPE4.0 library, CellTiter-Glo luminescence, qHTS (AID 1347066; cut-off not given, nearly all actives have AC50 up to about 30 µM;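 also: cells exposed to compound for 48 hours before readout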). The conditions noted are these: CellTiter-Glo ATP luminescence.
The nature of test [8]: JHH-DIPG-1 glioma cell viability, MIPE5.0 library, CellTiter-Glo luminescence, qHTS (AID 1347067; cut-off not given, nearly all actives have AC50 up to about 26 µM;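 also: cells exposed to compound for 48 hours before readout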). The conditions noted are these: JHH-DIPG-1 glioma viability, CellTiter-Glo ATP luminescence.
The nature of test [9]: SU-DIPG-XXV glioma cell viability, MIPE5.0 library, qHTS (AID 1347068; cut-off not given, nearly all actives have IC50 up to about 30 µM). On the technique in general: In qHTS, concentration-response curves come from the screen itself.
The subject of test [10] is Neuropilin-2 / VEGF-C interaction (human). Nature of the test: inhibitors of NRP2–VEGF-C binding, biochemical, microplate binding format, z-score (AID 743281). The conditions noted are these: microplate NRP2/VEGF-C binding assay; stronger effect = lower value.
Test [11] in a line: circadian clock period modulators, cell-based, LOPAC library, luminescence reporter (AID 2774).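 Also: values are relative to mean of DMSO wells on each plate.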 The conditions noted are these: circadian reporter cells, at 7 µM, actives lie on both sides.
In test [12] the test system is Hepatitis C virus NS3 helicase. Nature of the test: HCV NS3 helicase inhibitors, primary screen, biochemical, fluorescence polarization, LOPAC1280 library (AID 687035; in the data active = inhibition above about 37%). As to conditions: Purified HCV NS3 helicase, Cy5-dT15 ssDNA binding fluorescence polarization; stronger effect = higher value; concentration not given here. (In general: Fluorescence polarisation rises when a labelled molecule tumbles more slowly, as on binding a larger partner.)

Test [13] is described as follows: Cy5 fluorescence quenching or enhancement artefacts, artefact control for HCV NS3 helicase inhibitor project, biochemical, LOPAC1280 (AID 687037). As to conditions: Cy5-DNA-NS3h complex fluorescence interference counterscreen.
A short description of test [14]: phospholipid biosynthesis inhibitors in animal cells, primary screen, cell-based, LOPAC library, screen 4 (AID 1347384). As to conditions: phospholipid biosynthesis inhibition screen, at 10 µM.
The nature of test [15]: growth inhibition of DIPG glioma cells, dose response, cell-based, SU-DIPG-XVII, MIPE5.0, CellTiter-Glo, qHTS (AID 1347060; cut-off not given, nearly all actives have AC50 up to about 26 µM;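 as to AC50: cells exposed to compound for 48 hours before viability readout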). As to conditions: SU-DIPG-XVII viability, CellTiter-Glo ATP luminescence.
Test [16] in a line: growth inhibition of DIPG glioma cells, dose response, cell-based, SU-DIPG-XIII, MIPE5.0, CellTiter-Glo, qHTS (AID 1347064; cut-off not given, nearly all actives have AC50 up to about 23 µM;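 as to AC50: cells exposed to compound for 48 hours before the viability read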). As to conditions: SU-DIPG-XIII viability, CellTiter-Glo ATP luminescence.
Test [17] is described as follows: modifiers of HSF1 nuclear foci, imaging, Selleck Cancer Library (AID 1347162; in the data active = plate-normalised HSF1 focus index below about 0.46). The conditions noted are these: human cells, at 10 µM; SSMD: measured here: HSF1 foci SSMD mean; cell count: measured here: cell number; plate-normalised HSF1 focus index: stronger effect = lower value.

Where “and” joins values, the source holds several entries; their conditions need not be identical. Identical values can stand only once. Inconclusive results are not listed. Calls of active or inactive are those of the source. Unless noted, no rule for the calls is given here.

Sequence of ATP-dependent translocase ABCB1 (Homo sapiens) (P08183 whole entry, looked up): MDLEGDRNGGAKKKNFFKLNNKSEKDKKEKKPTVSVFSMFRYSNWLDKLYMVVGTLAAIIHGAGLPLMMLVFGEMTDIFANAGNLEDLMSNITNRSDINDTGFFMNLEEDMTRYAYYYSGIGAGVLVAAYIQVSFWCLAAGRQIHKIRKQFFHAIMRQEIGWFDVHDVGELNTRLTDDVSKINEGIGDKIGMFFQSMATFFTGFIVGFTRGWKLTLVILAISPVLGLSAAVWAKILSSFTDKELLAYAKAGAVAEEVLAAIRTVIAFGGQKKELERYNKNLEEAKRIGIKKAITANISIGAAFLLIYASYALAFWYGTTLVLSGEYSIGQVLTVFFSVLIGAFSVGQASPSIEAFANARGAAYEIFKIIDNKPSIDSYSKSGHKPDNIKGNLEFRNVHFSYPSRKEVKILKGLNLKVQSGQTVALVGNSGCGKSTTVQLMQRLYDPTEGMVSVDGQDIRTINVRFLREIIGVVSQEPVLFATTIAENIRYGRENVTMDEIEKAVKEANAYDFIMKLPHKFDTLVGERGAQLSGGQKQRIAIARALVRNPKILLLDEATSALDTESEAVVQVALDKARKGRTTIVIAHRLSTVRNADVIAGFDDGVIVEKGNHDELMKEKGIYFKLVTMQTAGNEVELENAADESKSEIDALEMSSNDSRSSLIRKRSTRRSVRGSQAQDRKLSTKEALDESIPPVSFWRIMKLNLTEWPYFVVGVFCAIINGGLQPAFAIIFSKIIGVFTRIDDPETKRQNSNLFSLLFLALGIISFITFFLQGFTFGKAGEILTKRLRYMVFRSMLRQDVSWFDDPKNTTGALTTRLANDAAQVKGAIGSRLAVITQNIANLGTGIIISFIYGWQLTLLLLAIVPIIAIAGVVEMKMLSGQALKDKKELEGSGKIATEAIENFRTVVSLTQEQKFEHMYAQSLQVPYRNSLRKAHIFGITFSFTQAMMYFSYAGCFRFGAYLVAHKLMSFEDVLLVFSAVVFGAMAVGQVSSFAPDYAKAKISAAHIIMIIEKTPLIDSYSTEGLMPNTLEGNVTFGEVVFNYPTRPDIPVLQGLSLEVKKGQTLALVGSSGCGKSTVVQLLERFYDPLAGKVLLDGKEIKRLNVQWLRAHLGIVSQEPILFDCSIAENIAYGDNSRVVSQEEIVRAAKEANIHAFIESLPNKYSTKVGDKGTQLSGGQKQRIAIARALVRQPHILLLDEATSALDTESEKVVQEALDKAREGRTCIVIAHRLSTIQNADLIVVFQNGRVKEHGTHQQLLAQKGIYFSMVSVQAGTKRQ

For the compound `COc1ccc(OC)c(C(O)CNC(=O)CN)c1` (centres undefined), the fluorescence slope change in test [1] was 79.4% (active). The inclusion score in [2] turned out to be 2.

In the case of `c1ccc2[nH]c(-c3cscn3)nc2c1`, in test [1], the fluorescence slope change is 17.8% (inactive). The compound further gave an inclusion score in test [2] of 2. Moreover, the outcome in [3], in test [4], in [5], in test [6], in test [7] and in [8] was inactive. In addition, in test [9], the compound was called inactive.

Consider `COc1ccccc1OCC(O)COC(N)=O` (centres undefined), for which the fluorescence slope change in [1] is 15.6% (inactive). Also, the inclusion score in [2] is 2. Moreover, the call in test [3], in test [4] and in test [7] was inactive.

For the compound `NC(=O)N1c2ccccc2CC(=O)c2ccccc21`, the z-score in test [10] is 0.598 (inactive). Also, the compound was classed as inactive in test [3], in [4], in test [5] and in [7].

`O=C1C(CCS(=O)c2ccccc2)C(=O)N(c2ccccc2)N1c1ccccc1` (centres undefined): the fluorescence slope change in test [1] is 61.4% (active). Besides, the inclusion score in [2] turned out to be 1.5.

The term inhibition denotes the relative decrease from the control value, in per cent. On to `CCc1cccc2c3c([nH]c12)C(CC)(CC(=O)O)OCC3` (centres undefined), for which the fluorescence slope change in test [1] is 73.7% (active). This compound also came in with an inclusion score in [2] of 2. The period change in [11] was -0.07 h (inactive). The inhibition in test [12] is -3% (inactive). Moreover, the fluorescence ratio (interference) in test [13] is 1 (inactive). Moreover, the compound was classed as inactive in test [3], in test [4], in [5], in test [7] and in test [14].

Consider `Cc1ncc([N+](=O)[O-])n1CC(C)O` (centres undefined), for which the z-score in test [10] was 0.376 (inactive). In addition, the outcome in test [15], in test [4], in test [5], in test [7], in test [8] and in [9] was inactive.

Take `C/C=C/C(=O)N(CC)c1ccccc1C`: in test [10], the z-score is -0.426 (inactive). The call in test [15], in test [4], in test [16], in [7], in [8] and in [9] was inactive.

For `CO[C@@]1(NC(=O)Cc2cccs2)C(=O)N2C(C(=O)O)=C(COC(N)=O)CS[C@@H]21`, the fluorescence slope change in test [1] is 94% (active). The inclusion score in [2] turned out to be 2.

Consider `CC(C)(C)NCC(O)COc1cccc2c1C[C@H](O)[C@H](O)C2` (some centres undefined), for which the fluorescence slope change in test [1] is 55.3% (active). Also, the inclusion score in [2] was 2.

A word on the AC50: it is the midpoint of the concentration-response curve, whichever way the signal moves. As to `Cc1ccc(-c2cc(C(F)(F)F)nn2-c2ccc(S(N)(=O)=O)cc2)cc1`, the compound was called inactive in test [4], in test [5], in test [9] and in [14]. Moreover, the AC50 was 18.6 µM (active) in test [16] and 10.5 µM (active) in test [8]. Moreover, the SSMD in [17] is -12.9. This compound also gave a cell count in test [17] of 5490. Moreover, in test [17], the plate-normalised HSF1 focus index was 0.546 (inactive).

For the compound `Cc1ccccc1C(OCCN(C)C)c1ccccc1` (centres undefined), in [1], the fluorescence slope change was 22.7% (inactive). Also, the inclusion score in test [2] came out at 2. The period change in test [11] was 0.21 h (inactive). Moreover, the inhibition in test [12] was -2% (inactive). For the same compound, the fluorescence ratio (interference) in test [13] was 0.9 (inactive). Moreover, the call in test [3], in test [4], in [5], in [7] and in test [14] was inactive.

Take `COC(=O)Nc1nc2ccc(C(=O)c3ccccc3)cc2[nH]1`: the fluorescence slope change in [1] was 92.4% (active). The AC50 in [15] was 0.0934 µM (active); in test [3] it was 18.7 µM (active); in test [16] it was 0.417 µM (active); in test [6], 0.332 µM (active); in [8], 0.468 µM (active). Besides, the compound was classed as inactive in test [7].

On to `OCCN1CCN(CCCN2c3ccccc3Sc3ccc(C(F)(F)F)cc32)CC1`, for which, in test [1], the fluorescence slope change is 91.3% (active). Besides, the period change in test [11] was 0.01 h (inactive). Moreover, the inhibition in [12] was -2% (inactive). Moreover, in [13], the fluorescence ratio (interference) was 0.9 (inactive). The z-score in test [10] was 0.247 (inactive). Also, the AC50 was 10.5 µM (active) in [15]; 18.7 µM (active) in [5]; 9.34 µM (active) in test [16]; 7.42 µM (active) in [6]; 3.72 µM (active) in [8]. For the same compound, the call in test [14] was inactive.

In the case of `CN[C@H]1CC[C@@H](c2ccc(Cl)c(Cl)c2)c2ccccc21`, the z-score in [10] is -0.0357 (inactive). The AC50 in test [16] was 26.3 µM (active); in test [8] it was 16.6 µM (active).

In the case of `CN1CCCC(n2nc(Cc3ccc(Cl)cc3)c3ccccc3c2=O)CC1` (centres undefined), the z-score in test [10] was 0.519 (inactive). Further, the AC50 in [4] was 2.35 µM (active); in test [5] it was 6.62 µM (active).

On to `CN(CCOc1ccc(CC2SC(=O)NC2=O)cc1)c1ccccn1` (centres undefined), for which the z-score in test [10] was 0.0365 (inactive) and -0.614 (inactive). Further, the compound was called inactive in test [15], in test [4], in test [5], in test [6], in test [7] and in [8]. Also, the call in [9] was inactive. Also, in test [17], the SSMD was 2.43. In test [17], this compound displayed a cell count of 7680. The plate-normalised HSF1 focus index in test [17] was 1.15 (inactive).

With `CN(C)CCC=C1c2ccccc2CCc2ccccc21`, the period change in test [11] was 0.175 h (inactive). Moreover, the inhibition in [12] was -5% (inactive). For the same compound, the fluorescence ratio (interference) in test [13] was 0.9 (inactive). Besides, the outcome in [14] was inactive.

Consider `C=C(CC)C(=O)c1ccc(OCC(=O)O)c(Cl)c1Cl`, for which the fluorescence slope change in [1] is 85.9% (active).

For `NS(=O)(=O)c1cc2c(cc1C(F)(F)F)NCNS2(=O)=O`, the inclusion score in test [2] amounted to 2.

As for `CC(N=C(NC#N)Nc1ccncc1)C(C)(C)C` (centres undefined), the fluorescence slope change in test [1] is 190% (active). Moreover, the period change in [11] is 0.07 h (inactive). Further, the inhibition in [12] is -5% (inactive). Besides, in test [13], the fluorescence ratio (interference) was 1 (inactive). For the same compound, the z-score in [10] is -0.52 (inactive). Besides, in test [14], the compound was called inactive.

`CCN(CC)CCNC(=O)c1ccc(N)cc1` came in with an inclusion score in test [2] of 2. The period change in [11] is 0.185 h (inactive). Besides, the inhibition in [12] was -2% (inactive). For the same compound, in [13], the fluorescence ratio (interference) is 1 (inactive). The compound was called inactive in test [14].

`CN(C)CCOC(C)(c1ccccc1)c1ccccn1` (centres undefined) came in with an inclusion score in [2] of 2. In test [11], the period change was 0.205 h (inactive). For the same compound, the inhibition in test [12] was -2% (inactive). Besides, the fluorescence ratio (interference) in test [13] was 1.1 (inactive). For the same compound, in [10], the z-score was -0.0183 (inactive). Also, the call in test [14] was inactive.

With `Cc1ccc(Cl)c(Nc2ccccc2C(=O)O)c1Cl`, the fluorescence slope change in test [1] was 27.6% (inactive). This compound also displayed an inclusion score in [2] of 2. In test [11], the period change is 0.13 h (inactive). The inhibition in [12] is 0% (inactive). In addition, in test [13], the fluorescence ratio (interference) was 1 (inactive). Also, the call in test [14] was inactive.
